Assay results as given in the supplement of paper PMC11732987, “Enantioselective OTUD7B fragment discovery through chemoproteomics screening and high-throughput optimisation” (Communications Chemistry, 2025).

Columns and labels:
Test in all cases: log2 ratio of Biotin-Ahx-Ub-VS probe labelling (fragment/DMSO); higher = less target engagement (more negative = stronger competition), active = hit call of the paper (q ≤ 0.05, log2 ratio ≤ -1)
Conditions in all cases: compound concentration: 200 uM; treatment time: 3 h
USP19 = molecular target: T1, USP19 (UniProt O94966)
T1 sequence (whole entry): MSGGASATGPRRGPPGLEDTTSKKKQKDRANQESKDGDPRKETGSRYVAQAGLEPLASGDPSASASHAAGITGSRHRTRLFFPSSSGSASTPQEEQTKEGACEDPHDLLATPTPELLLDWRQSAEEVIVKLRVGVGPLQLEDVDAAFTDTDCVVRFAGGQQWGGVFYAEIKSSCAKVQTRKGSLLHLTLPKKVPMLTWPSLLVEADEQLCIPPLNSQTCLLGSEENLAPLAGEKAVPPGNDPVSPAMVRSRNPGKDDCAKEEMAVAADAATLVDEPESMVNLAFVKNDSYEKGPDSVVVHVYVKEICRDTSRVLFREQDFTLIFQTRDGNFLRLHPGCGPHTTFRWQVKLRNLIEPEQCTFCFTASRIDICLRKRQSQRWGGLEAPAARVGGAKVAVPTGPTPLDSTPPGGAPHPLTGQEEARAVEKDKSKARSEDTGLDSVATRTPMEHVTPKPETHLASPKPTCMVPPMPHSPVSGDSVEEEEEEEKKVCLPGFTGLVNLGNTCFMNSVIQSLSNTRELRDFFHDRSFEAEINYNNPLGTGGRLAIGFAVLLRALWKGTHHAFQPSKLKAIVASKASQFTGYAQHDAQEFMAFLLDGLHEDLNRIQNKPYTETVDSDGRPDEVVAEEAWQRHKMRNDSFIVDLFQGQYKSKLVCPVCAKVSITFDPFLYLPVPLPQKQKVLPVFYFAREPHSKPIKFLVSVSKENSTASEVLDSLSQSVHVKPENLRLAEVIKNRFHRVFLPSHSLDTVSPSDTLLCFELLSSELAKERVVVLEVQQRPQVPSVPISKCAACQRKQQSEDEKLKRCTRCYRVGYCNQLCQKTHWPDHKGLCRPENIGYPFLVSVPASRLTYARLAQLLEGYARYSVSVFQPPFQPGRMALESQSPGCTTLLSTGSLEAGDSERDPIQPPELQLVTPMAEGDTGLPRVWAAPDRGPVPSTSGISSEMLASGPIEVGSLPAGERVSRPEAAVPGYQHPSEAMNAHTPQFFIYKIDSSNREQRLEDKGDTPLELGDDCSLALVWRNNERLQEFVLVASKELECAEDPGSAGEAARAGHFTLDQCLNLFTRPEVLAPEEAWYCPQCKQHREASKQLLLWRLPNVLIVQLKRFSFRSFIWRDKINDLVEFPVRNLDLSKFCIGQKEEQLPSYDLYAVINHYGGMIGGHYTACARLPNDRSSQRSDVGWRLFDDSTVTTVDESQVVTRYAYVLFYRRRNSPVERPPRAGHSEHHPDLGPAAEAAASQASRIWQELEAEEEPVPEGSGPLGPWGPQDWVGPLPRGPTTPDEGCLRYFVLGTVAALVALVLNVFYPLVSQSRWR
In short: (§1)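 Triplicate samples of HEK293T lysate, 495 µg each, received fragment at 200 µM or vehicle for 3 h, followed by Biotin-Ahx-Ub-VS (0.5 µM final) for 1 h. After NeutrAvidin enrichment of labelled DUBs and LysC/trypsin digestion, peptides were run by diaPASEF LC-MS/MS. The values are average log2 fragment/vehicle ratios from global-median-normalised Spectronaut label-free quantities, tested by unpaired t-test on proteins having ≥2 unique peptides.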

USP24 = USP24 (UniProt Q9UPU5)
Sequence of USP24 (Q9UPU5 whole entry): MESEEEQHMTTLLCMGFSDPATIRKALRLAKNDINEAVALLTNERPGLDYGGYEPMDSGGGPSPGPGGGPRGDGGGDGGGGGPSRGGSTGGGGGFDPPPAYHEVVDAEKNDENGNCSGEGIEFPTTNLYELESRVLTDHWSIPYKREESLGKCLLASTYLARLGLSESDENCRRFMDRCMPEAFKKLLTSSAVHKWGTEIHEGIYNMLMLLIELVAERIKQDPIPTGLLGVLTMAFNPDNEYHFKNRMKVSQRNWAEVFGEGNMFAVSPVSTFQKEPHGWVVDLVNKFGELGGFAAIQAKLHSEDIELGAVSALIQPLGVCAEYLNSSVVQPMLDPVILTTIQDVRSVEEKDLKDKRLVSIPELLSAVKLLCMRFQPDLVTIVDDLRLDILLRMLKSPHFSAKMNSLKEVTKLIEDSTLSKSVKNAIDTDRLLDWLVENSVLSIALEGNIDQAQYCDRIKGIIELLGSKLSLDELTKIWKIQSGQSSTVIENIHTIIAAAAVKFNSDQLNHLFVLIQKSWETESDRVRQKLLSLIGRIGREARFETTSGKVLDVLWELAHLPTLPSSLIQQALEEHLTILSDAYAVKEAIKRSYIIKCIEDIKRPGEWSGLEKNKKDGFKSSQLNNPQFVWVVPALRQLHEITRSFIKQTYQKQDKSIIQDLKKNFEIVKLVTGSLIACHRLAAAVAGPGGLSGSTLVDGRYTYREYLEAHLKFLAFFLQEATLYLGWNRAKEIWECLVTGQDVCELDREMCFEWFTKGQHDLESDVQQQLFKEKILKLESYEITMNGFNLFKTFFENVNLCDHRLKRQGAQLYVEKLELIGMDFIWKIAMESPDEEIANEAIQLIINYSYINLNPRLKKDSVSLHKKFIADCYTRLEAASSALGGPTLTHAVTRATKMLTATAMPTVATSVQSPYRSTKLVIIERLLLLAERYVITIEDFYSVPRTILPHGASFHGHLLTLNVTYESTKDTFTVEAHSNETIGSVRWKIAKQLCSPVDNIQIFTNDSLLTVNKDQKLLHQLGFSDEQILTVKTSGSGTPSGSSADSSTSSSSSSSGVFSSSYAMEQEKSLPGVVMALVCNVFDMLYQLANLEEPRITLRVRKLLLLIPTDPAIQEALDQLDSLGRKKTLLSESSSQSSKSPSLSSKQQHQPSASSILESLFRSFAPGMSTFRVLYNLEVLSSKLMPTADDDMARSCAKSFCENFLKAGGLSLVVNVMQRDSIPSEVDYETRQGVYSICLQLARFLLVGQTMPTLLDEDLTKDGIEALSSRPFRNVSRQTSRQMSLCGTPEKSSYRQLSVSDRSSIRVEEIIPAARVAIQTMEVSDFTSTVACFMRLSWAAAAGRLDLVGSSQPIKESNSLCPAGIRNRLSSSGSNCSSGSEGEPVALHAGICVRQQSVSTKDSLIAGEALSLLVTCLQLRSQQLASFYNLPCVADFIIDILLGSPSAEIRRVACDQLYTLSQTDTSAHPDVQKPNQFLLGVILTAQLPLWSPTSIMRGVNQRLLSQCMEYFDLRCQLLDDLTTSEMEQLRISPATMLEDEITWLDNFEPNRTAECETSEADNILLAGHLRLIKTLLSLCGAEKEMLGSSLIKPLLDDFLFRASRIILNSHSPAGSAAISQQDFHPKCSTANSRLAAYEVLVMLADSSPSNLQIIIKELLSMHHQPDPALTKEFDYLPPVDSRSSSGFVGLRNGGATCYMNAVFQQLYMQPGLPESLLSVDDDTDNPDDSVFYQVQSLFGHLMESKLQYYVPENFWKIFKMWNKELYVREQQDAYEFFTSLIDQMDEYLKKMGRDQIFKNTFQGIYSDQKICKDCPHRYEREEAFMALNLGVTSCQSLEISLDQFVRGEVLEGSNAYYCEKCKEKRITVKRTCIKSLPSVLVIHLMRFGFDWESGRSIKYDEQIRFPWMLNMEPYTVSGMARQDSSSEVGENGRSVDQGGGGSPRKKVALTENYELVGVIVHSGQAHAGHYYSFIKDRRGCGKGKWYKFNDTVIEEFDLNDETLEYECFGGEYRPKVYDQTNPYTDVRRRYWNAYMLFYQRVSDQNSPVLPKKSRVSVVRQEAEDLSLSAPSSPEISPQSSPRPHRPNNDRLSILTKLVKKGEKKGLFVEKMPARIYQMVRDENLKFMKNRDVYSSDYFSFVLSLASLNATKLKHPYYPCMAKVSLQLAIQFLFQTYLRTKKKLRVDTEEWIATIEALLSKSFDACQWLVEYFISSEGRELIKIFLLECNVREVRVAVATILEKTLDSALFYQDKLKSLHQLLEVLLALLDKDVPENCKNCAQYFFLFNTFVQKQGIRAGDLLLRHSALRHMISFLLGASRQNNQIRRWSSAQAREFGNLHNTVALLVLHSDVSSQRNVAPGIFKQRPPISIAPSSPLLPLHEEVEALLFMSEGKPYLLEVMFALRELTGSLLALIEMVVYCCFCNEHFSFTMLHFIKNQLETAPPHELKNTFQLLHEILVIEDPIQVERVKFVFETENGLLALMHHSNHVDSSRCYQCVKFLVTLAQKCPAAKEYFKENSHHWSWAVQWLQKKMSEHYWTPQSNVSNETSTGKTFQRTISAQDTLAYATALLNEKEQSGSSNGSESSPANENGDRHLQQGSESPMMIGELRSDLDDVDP
In short: as §1

USP25 = molecular target: T2, USP25 (UniProt Q9UHP3)
T2 sequence (whole entry): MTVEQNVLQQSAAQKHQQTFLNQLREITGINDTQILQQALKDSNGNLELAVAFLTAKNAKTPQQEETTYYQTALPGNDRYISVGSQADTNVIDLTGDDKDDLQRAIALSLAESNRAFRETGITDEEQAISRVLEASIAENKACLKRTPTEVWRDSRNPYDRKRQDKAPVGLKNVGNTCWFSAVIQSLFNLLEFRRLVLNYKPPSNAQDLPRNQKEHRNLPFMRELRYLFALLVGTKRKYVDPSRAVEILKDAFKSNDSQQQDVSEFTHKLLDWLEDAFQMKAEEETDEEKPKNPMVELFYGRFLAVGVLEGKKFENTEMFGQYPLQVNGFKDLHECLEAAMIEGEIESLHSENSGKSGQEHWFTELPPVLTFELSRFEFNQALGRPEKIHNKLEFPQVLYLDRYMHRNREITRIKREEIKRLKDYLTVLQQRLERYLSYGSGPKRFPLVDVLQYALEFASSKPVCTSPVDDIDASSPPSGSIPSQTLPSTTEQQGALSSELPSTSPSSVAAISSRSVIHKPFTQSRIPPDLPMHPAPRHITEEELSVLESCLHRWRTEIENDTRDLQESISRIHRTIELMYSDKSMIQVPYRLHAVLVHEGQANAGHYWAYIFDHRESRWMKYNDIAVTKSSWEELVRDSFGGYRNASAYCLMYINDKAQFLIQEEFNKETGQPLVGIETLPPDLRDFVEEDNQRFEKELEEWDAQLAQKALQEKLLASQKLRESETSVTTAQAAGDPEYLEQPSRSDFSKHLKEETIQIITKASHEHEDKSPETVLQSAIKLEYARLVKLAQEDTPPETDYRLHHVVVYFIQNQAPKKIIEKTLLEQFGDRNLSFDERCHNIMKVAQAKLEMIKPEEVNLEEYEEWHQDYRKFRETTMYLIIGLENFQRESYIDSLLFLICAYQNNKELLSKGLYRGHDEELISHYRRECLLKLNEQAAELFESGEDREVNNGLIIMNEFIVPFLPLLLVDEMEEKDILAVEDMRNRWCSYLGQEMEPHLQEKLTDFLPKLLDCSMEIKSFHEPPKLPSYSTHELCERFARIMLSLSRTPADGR
In short: as §1

USP28 = molecular target: T3, USP28 (UniProt Q96RU2)
T3 sequence (whole entry): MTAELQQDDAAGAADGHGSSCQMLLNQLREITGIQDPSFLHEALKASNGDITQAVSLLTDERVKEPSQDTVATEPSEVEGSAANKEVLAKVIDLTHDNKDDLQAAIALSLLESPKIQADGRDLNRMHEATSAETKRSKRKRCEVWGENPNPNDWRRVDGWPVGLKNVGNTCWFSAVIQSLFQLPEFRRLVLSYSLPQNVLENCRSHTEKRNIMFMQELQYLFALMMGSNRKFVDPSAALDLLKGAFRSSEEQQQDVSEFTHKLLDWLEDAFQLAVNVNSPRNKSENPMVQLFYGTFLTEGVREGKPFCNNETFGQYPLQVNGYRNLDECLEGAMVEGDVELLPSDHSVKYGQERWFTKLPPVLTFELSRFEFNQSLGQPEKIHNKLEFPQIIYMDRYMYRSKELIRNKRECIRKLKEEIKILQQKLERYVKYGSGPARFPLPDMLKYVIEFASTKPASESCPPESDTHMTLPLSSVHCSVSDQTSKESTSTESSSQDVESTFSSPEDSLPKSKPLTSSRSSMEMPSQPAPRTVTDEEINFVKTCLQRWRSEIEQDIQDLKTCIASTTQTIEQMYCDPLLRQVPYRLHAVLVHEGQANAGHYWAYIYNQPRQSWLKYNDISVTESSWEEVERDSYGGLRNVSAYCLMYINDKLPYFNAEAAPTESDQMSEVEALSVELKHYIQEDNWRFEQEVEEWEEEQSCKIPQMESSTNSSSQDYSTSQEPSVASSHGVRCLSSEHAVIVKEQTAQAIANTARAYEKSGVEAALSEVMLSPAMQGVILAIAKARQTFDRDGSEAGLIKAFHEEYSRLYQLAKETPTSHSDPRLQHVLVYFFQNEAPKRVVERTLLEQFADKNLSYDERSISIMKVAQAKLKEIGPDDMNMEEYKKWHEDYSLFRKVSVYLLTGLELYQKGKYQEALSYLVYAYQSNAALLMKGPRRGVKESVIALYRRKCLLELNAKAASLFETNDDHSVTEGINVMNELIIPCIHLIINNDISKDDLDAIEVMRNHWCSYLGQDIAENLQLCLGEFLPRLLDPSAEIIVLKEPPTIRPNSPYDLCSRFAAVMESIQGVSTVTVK
In short: as §1

Measured: log2 ratio of Biotin-Ahx-Ub-VS probe labelling

CNC(=O)C1CCN(C(=O)CCl)CC1
inactive: USP19 -0.122 | USP24 -0.198 | USP25 -0.123 | USP28 -0.243
